Screening results: PubChem BioAssay, National Center for Advancing Translational Sciences (NCATS)
Hits are enriched below; roughly 17% of the tested compounds scored in any of these assays.
TDP1 inh – qHTS Assay for Inhibitors of Tyrosyl-DNA Phosphodiesterase (TDP1); Tyrosyl-DNA phosphodiesterase 1 (Homo sapiens), Q9NUW8; recombinant TDP1, AlphaScreen DNA substrate cleavage; Potency, µM (titrated, usually from 130 µM), for the others: at the highest dose activity change, negative = inhibition, actives largely listed as inhibitors; 350,000 tested, 0.28% active; AID 485290, 2010; also: % is scaled to controls: 0 for no effect and ±100 for the full control effect; nearly all actives have a fitted effect of over 40% in size
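E. coli-derived human Tdp1, 1 nM final. Cpd preinc 15 min RT; substrate 15 nM final, 5 min RT; AS bead mix 10 ug/ml final, 10 min RT. Signal loss = tyrosine-FITC cleavage. No-enzyme wells = max signal.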
ClpP mod – qHTS Assay for Activators of ClpP; AID 651965, 2013; 340,000 tested, 1.9% active; purified B. subtilis ClpP, FRET peptide cleavage, 20 min; ATP-dependent Clp protease proteolytic subunit (Bacillus subtilis (strain 168)), P80244; Potency, µM (titrated, usually from 57.5 µM), without a hit: at the top dose activity change, negative = active; active = well fitted falling curve with a large enough effect; inconclusive = small, poorly fitted or top-dose-only effect; inactive = no such curve, though single readings can be large or run the other way; also: the source files actives as falling curves though it sought activators and does not explain the sign; nearly all actives have a fitted effect of over 65% in size
Target sequence (P80244 whole entry, looked up): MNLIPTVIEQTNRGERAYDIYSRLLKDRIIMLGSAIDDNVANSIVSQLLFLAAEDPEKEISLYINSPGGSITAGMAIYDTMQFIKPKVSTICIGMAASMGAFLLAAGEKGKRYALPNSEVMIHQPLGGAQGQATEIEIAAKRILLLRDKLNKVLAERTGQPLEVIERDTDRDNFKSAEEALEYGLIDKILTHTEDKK
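ClpP 10 microg/mL final, pH 8 Tris/KCl buffer with BSA, glycerol, Tween-20; compound pinned in; FRET-FV substrate; RT 20 min; Ex320/Em430; ΔFRET vs ADEP 5.8 microM, DMSO, no enzyme.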
DT40 TDP1 CPT – qHTS for Inhibitors of human tyrosyl-DNA phosphodiesterase 1 (TDP1): qHTS in cells in presence of CPT | chicken DT40 Tdp1-/-;hTDP1 cells + 20 nM CPT, ATP luminescence, 48 h | Potency, µM (series often up to 46.2 µM), inactives show top-dose activity change, negative = growth inhibition, hits mostly inhibitors | 420,000 tested, 12% active; also: % is scaled to controls: 0 for no effect and ±100 for the full control effect; nearly all actives have a fitted effect of over 55% in size
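Chicken DT40 Tdp1-/- cells stably complemented with human TDP1 were seeded at 400 cells/well in medium containing 20 nM camptothecin, exposed to pin-transferred compounds, and grown at 37 °C for at least 48 hr. Viability was read as ATP luminescence.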
DT40 TDP1 no CPT – qHTS for Inhibitors of human tyrosyl-DNA phosphodiesterase 1 (TDP1): qHTS in cells in absence of CPT. DT40 Tdp1-/- hTDP1 cells, no CPT, ATP luminescence, 48 h. Potency, µM (doses to about 46.2 µM), inactives show at the highest dose activity change, negative = growth inhibition, usual class: inhibitors. 420,000 tested, 15% active; also: % is scaled to controls: 0 for no effect and ±100 for the full control effect; nearly all actives have a fitted effect of over 55% in size
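Growth of hTDP1-complemented DT40 Tdp1-knockout cells is measured by ATP luminescence after at least 48 hr compound exposure at 37 °C, with DMSO substituting for the 20 nM CPT used in the parallel screen.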
An asterisk follows results filed as active; ? = inconclusive; / = no result given; [ ] = dose if it differs, or a comment. Unless noted, calls follow the shape of the dose curve; as a rule, active = well fitted curve in the direction sought with a large enough effect; inconclusive = small, poorly fitted or top-dose-only effect, or another doubt; inactive = no such curve, though single readings can be large; an effect the other way counts as inactive or inconclusive. Potency is read from the fitted curve at half-maximal effect.

SMILES	TDP1 inh	ClpP mod	DT40 TDP1 CPT	DT40 TDP1 no CPT
Cc1ccc(C(=O)COC(=O)c2cc(-c3ccccc3)nc3ccccc23)cc1C	-4%[12.3 µM]	1%	25%	20%
O=[N+]([O-])c1cc([N+](=O)[O-])c(Oc2cncc(Cl)c2)cc1NC1CCCCCCC1	/	0%	23µM*	15µM*
COC1=C(N)C(=O)c2nc(C)ccc2C1=O	/	-6%	5.2µM*	7.3µM*
CCCOc1ccc(C(=O)Nc2cccc(NC(=O)c3cccc(Cl)c3)c2)cc1	2%[2.28 µM]	?	-24%	-27%
O=C(NC1CCN(Cc2ccccc2)CC1)c1cccc(S(=O)(=O)Nc2ccc(SC(F)F)cc2)c1	4%	1%	23µM*	?
Cc1ccc(/C=C/C(=O)NCC2COc3ccccc3O2)o1 (configuration not stated)	-1%	/	16µM*	16µM*
COC[C@@H]1CCCN1c1ccc2c(c1)O[C@H](COCc1ccccc1)CN([C@H](C)c1ccccc1)S2(=O)=O	/	-21%	?	21µM*
COc1ccc(CNC(=O)Cn2c(SCC(=O)N(C)c3ccccc3)nc3ccccc32)cc1	6%	2%	?	18µM*
COC(=O)c1ccc(Oc2cc(C)nc(SC)n2)cc1	-2%	-2%	4.1µM*	2.9µM*
Cc1cc(C)n(C(C[N+](=O)[O-])c2ccc(Cl)cc2)n1 (configuration not stated)	5%	-26%	2.3µM*	2.3µM*
COc1cc(C(=O)Nc2ccc3c(c2)N(C(=O)CN2CCN(C)CC2)c2ccccc2CC3)cc(OC)c1OC	0%	?	-19%	-18%
COc1ccccc1N1CCN(CCS(=O)(=O)c2cc(Cl)ccc2Cl)CC1	/	1%	?	?
C[C@@H]1CN(Cc2ccc3c(c2)CN(Cc2cccn2-c2ccc(Cl)cn2)CCO3)C[C@H](C)O1	/	/	7%[9.04 µM]	-7%
CC1CCN(c2nc3c(c(=O)[nH]c(=O)n3C)n2CC(C)CSc2nnnn2-c2ccccc2)CC1 (configuration not stated)	0%	-6%	16µM*	?
COc1ccc(C(=O)c2ccccc2C(=O)c2ccccc2)cc1	/	-1%	?	16µM*
Brc1csc(CN2CCc3nc(Nc4ccccc4)ncc3C2)c1	9%	-17%	21µM*	23µM*
CC(=O)c1c(C)[nH]c(C(=O)OCC(=O)Nc2ccccc2Cl)c1C	-8%	-2%	16µM*	15µM*
O=C(COC(=O)COc1ccc(Br)cc1)NCc1ccccc1	2%	1%	5%	1%
CCc1ccc(NC(=O)C2CCCN(S(=O)(=O)c3cccc4cccnc34)C2)cc1 (configuration not stated)	1%	0%	18µM*	16µM*
Cc1cc(C)c2c(CC(=O)N(Cc3ccc(N(C)C)cc3)Cc3ccco3)coc2c1	11%	-17%	15µM*	21µM*
CCc1ccc(-c2cc(C)no2)cc1S(=O)(=O)N1CCN(c2ccc(C(C)=O)cc2)CC1	4%	/	?	18µM*
Cc1noc(C)c1CSCC(=O)N(C)CC(=O)Nc1ccccc1C(F)(F)F	0%	-2%	9%	-4%
COc1ccc(C(=O)C2CCCN(C(=O)c3noc4c3CCCC4)C2)c(C)c1 (configuration not stated)	1%	/	?	21µM*
Cc1ccc(CNC(=O)[C@H](C)[C@H]2C[C@]2(C)[C@H](NC(=O)OCc2ccccc2)c2ccccc2)o1	4%	-4%	?	16µM*
COc1cc2c(cc1OC)C(c1ccccc1OC(C)C)CC(=O)N2 (configuration not stated)	/	/	?	15µM*
SMILES	TDP1 inh	ClpP mod	DT40 TDP1 CPT	DT40 TDP1 no CPT
CCCSc1ncc(Cl)c(C(=O)Nc2ccc(S(=O)(=O)Nc3ncccn3)cc2)n1	-1%	-2%	-6%	-5%
O=[N+]([O-])c1ccc(CN2CC(N3CCC(Cc4ccccc4)CC3)CS2(=O)=O)cc1 (configuration not stated)	/	-1%	16µM*	16µM*
COc1ccc(NC(=O)C2CCCN(C(=O)Nc3ccc(F)cc3)C2)cc1OC (configuration not stated)	-9%	/	6%	-10%
Cc1nc(C)c(C(=O)NNS(=O)(=O)c2ccc3ccccc3c2)s1	-2%	/	?	23µM*
CC(=O)c1ccc(NC(=O)c2nn(C)c3c2CS(=O)(=O)c2ccccc2-3)cc1	6%	0%	-18%	-12%
CCc1ccccc1NC(=O)Cn1nc2c3cc(F)ccc3n(Cc3cccc(C)c3)cc-2c1=O	6%	-1%	-2%	-2%
Nc1ccc2c(c1)N1CCN=C1S2	-4%	-2%	-25%	-24%
COc1ccc(CCn2c(C)cc(C(=O)CSc3nc(N)cc(=O)[nH]3)c2C)cc1	6%	2%	12µM*	12µM*
Cc1ccc(C)n1-c1ccc(N2CCOCC2)c([N+](=O)[O-])c1	11%	-4%	?	15µM*
COc1ccccc1NC(=O)Nc1nn(C)c2cccc(N(C)C)c12	/	1%	15µM*	16µM*
CC(C)(C)OC(=O)C[C@@H]1C/C=C\C[C@H](CC(=O)N(CCO)Cc2ccccc2)C(=O)NC[C@H](c2ccccc2)OC1=O	0%	0%	?	?
CCc1ccccc1NS(=O)(=O)c1ccc(OC)c2ncccc12	3%	1%	18µM*	10µM*
COc1cccc(C(=O)Nc2cc(C(=O)NCc3ccc(C)cc3)ccc2N2CCC3(CC2)CC(c2cccc(Br)c2)=NO3)c1	0%	-15%	-12%	-9%
C=CCNc1cc(=O)n(Cc2ccccc2)c(=O)[nH]1	/	0%	?	18µM*
CCOc1ccccc1NC(=O)c1ccc(NC(=O)c2ccco2)cc1	2%	-2%	?	16µM*
CC(=O)Nc1ccc(S[C@@H](CCN2CC[C@H](C(C)(C)C)CCC2=O)c2ccccc2)cc1	2%	-1%	21µM*	18µM*
C=CCn1c(SCC(=O)N2CCc3ccccc3C2)nc2ccccc2c1=O	4%	0%	?	18µM*
O=S(=O)(Nc1ccc(-c2ccc(N3CCCC3)nn2)cc1)c1ccc(C(F)(F)F)cc1	2%	-1%	?	?
C[C@H](CO)N1C[C@H](C)[C@@H](CN(C)S(=O)(=O)c2ccccc2C#N)OCc2cn(nn2)CCCC1=O	/	2%	12%	2%
CCCCC1=CC2=C(c3ccco3)C(=O)C(C)(OC(=O)c3ccc(OC)cc3)C(=O)C2=CN1CC1CC1 (configuration not stated)	7%[12.3 µM]	0%	8.2µM*	18µM*
O=C(COc1ccc(Br)cc1)NCCCn1ccnc1	1%	1%	13%	9%
